Luciferase inh – blocks Photinus pyralis firefly luciferase activity | purified firefly luciferase, luminescence, 8 min | Potency, µM (highest dose often 57.1 µM), actives largely listed as inhibitors | 72,000 tested, 2.2% active; also: nearly all actives have a fitted effect of over 40% in size
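Compounds were tested as concentration series (qHTS) against purified P. pyralis luciferase with luciferin and 10 uM ATP in 50 mM imidazole pH 7.2, 50 mM KCl, 7 mM MgCl2, 0.01% Tween 20, 0.05% BSA. Luminescence was read after 8 min at ambient temperature.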
HSD17B inhib – HSD17B dehydrogenase inhibition. Potency, µM (top dose mostly 57.1 µM), usual class: inhibitors. recombinant HSD17B10, NADH fluorescence kinetic. 75,000 tested, 7.6% active. Q99714. AID 893;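 also: the protocol describes HADH2 (HSD17B10) and not the HSD17B4 of the title; nearly all actives have a fitted effect of over 70% in size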
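Enzyme plus compound, 15 min room temperature; substrate mix added (NAD+ 1 mM, beta-hydroxybutyryl-CoA 90 uM final); plates read kinetically for NADH fluorescence. HADH2 was His-tagged, E. coli-derived, 20 nM.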
ERK AVP block – vasopressin-driven ERK pathway inhibition | HEK293-V1b, vasopressin-stimulated pERK AlphaScreen | Potency, µM (titrated, usually from 57.5 µM), most hits filed as inhibitors | 72,000 tested, 0.99% active | AID 995; also: nearly all actives have a fitted effect of over 55% in size
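V1b-HEK293 cells; cpd 30 min 37C; 25 nM vasopressin 5 min; lyse 10 min; AlphaScreen beads 5 hr RT. Normalized to DMSO basal and 25 nM vasopressin; AC50 by Hill fit.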
15-hLO inh – 15-hLO (ALOX15) enzyme inhibition. AID 887. purified 15hLO-1, xylenol orange hydroperoxide absorbance. Potency, µM (doses to about 57.1 µM), usual class: inhibitors. 74,000 tested, 1.4% active. P16050; also: nearly all actives have a fitted effect of over 55% in size
Target sequence (P16050 whole entry, looked up): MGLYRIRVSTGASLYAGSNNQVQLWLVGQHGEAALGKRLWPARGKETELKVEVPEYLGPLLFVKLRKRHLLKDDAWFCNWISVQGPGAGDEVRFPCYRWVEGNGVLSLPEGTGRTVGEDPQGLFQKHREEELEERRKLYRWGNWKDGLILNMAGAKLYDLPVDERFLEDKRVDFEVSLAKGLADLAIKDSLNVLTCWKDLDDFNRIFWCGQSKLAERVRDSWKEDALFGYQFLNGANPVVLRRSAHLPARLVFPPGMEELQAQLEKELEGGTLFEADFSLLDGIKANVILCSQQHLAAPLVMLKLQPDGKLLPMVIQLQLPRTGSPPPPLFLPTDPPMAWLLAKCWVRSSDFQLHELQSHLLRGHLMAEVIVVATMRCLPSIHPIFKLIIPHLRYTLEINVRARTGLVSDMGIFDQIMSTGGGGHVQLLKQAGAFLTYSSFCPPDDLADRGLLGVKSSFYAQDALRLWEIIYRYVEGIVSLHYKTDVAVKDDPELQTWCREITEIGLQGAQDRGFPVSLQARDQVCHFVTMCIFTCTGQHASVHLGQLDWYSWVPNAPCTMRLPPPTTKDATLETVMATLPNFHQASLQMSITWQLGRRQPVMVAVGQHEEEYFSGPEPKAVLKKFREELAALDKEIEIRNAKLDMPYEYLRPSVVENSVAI
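Quantitative HTS in 25 mM Hepes pH 7.5 containing 0.01% Triton X-100: human 15hLO-1 at 40 nM, arachidonic acid at 50 uM, 6 min turnover. Product quantified via ferrous oxidation/xylenol orange, 573:405 nm absorbance ratio.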
HADH2 inh – inhibitors of human HADH2 dehydrogenase; recombinant HADH2, NADH fluorescence, beta-hydroxybutyryl-CoA; Q99714; 73,000 tested, 3.4% active; Potency, µM (doses to about 57.1 µM), actives largely listed as inhibitors; also: nearly all actives have a fitted effect of over 60% in size
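E. coli-expressed His-tagged HADH2 tested at 20 nM in alkaline Tris buffer (pH 9.0); oxidation of 90 uM beta-hydroxybutyryl-CoA with 1 mM NAD+ tracked fluorimetrically for 4 min.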
Bst PK mod – alters activity of Bacillus stearothermophilus pyruvate kinase. purified pyruvate kinase, luminescence ATP production; ribose 5-phosphate activator present at AC10. Potency, µM. 51,000 tested, 1.2% active; in the data active = potency below about 11 µM; inconclusive = mostly about 12 µM to 25 µM;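 the screen sought inhibitors and activators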
Of the large screens only hits and unclear results are named; the others gave an inactive call; ! = repeats disagree. The list is not random: actives were taken first. Their share in the collection is about 11%. Unless noted, calls follow the shape of the dose curve; as a rule, active = well fitted curve in the direction sought with a large enough effect; inconclusive = small, poorly fitted or top-dose-only effect, or another doubt; inactive = no such curve, though single readings can be large; an effect the other way counts as inactive or inconclusive.

CCN1CCN(C(=O)CCCCCn2c(=O)[nH]c3cc(C(=O)OC)ccc3c2=O)CC1	HSD17B inhib 31.6µM, HADH2 inh inconclusive
CN(C)c1nc(Nc2ccc(Cl)cc2)nc(OCC#N)n1	ERK AVP block inconclusive, 15-hLO inh inconclusive, Bst PK mod 1.7
CC(C)NC(=O)N1CC2(CCN(S(=O)(=O)c3ccccc3)CC2)C1	none (no result: Bst PK mod)
CC(C)c1ccc(C2CC(=O)N3CN(C)CSC3=C2C#N)cc1 (configuration not stated)	HSD17B inhib 25µM, 15-hLO inh inconclusive, HADH2 inh 2µM (no result: Bst PK mod)
CS(=O)(=O)c1nc(-c2cccs2)cc(C(F)(F)F)n1	HSD17B inhib 25µM, ERK AVP block inconclusive, HADH2 inh 13µM
CN1CCN(c2ccnc(-c3cccc(NS(C)(=O)=O)c3)n2)CC1	none (no result: Bst PK mod)
CC1CN(S(=O)(=O)c2cccc(C(=O)OCc3cc(=O)oc4cc(O)ccc34)c2)CC(C)O1 (configuration not stated)	ERK AVP block inconclusive, 15-hLO inh inconclusive
Nc1c(C(=O)NCC2CCCO2)c2nc3ccccc3nc2n1-c1ccccc1 (configuration not stated)	HSD17B inhib 32µM
O=C(O)c1ccc(NS(=O)(=O)c2ccsc2C(=O)O)cc1	none (no result: Luciferase inh, Bst PK mod)
Cc1ccccc1-c1nc(NCc2cccnc2)c2ccccc2n1	15-hLO inh inconclusive, HADH2 inh inconclusive (no result: Bst PK mod)
CCN(CC)CCCCn1c(-c2ccccc2)nc2c(Nc3ccccc3)nc(C)nc21	none (no result: Luciferase inh, Bst PK mod)
COc1ccc(N(C)C(=O)Nc2ccc3c(c2)nnn3C)cc1	HSD17B inhib 20µM
CCCCCC(=O)Nc1cccc(-c2nc3ncccc3o2)c1	HSD17B inhib 25µM, ERK AVP block inconclusive, HADH2 inh inconclusive (no result: Bst PK mod)
CC(C)(C)OC(=O)N[C@@H](Cc1ccccc1)c1nnc(S(=O)(=O)Cc2cccc(F)c2)o1	HADH2 inh 3.2µM
Cc1ccc2[nH]c3c(=O)n(CCCN4CCN(C)CC4)cnc3c2c1	HSD17B inhib 10µM
COc1ccc(-n2c3c(cc(C(=O)NC4CCSC4=O)c2=O)C(=O)CC(C)(C)C3)cc1 (configuration not stated)	HSD17B inhib inconclusive (no result: Bst PK mod)
CC(C)(O)c1cc(=O)sc2nc3ccccc3n12	Luciferase inh 25µM
COCC(=O)N1CCC2(CCCN(Cc3cc(C(F)(F)F)cc(C(F)(F)F)c3)C2)CC1	none (no result: Bst PK mod)
COc1nc(Nc2ccc(O)cc2)nc(OC(C(F)(F)F)C(F)(F)F)n1	ERK AVP block 2µM, 15-hLO inh 25µM
N[C@@H](CC1=CS(=O)(=O)c2ccc(Cl)cc21)C(=O)O	none (no result: Bst PK mod)
O=C(Oc1ccc2c(c1)OCO2)c1ccc(F)cc1Cl	Luciferase inh 13µM, 15-hLO inh inconclusive (no result: Bst PK mod)
c1ccc(-c2csc(N3CCN(c4ccccn4)CC3)n2)cc1	ERK AVP block 15.8µM (no result: Bst PK mod)
CC(C)C[C@@H](CC(=O)N[C@@H](CCCN)CC(=O)N[C@@H]1CCNC[C@H]1C(=O)N[C@H](CC(=O)N[C@@H](CCC(=O)O)CC(=O)O)Cc1ccccc1)NC(=O)[C@@H]1CCCC[C@H]1N	none (no result: Luciferase inh, HSD17B inhib, ERK AVP block, 15-hLO inh, Bst PK mod)
C[C@@]12C(=O)OC(=O)[C@@]1(C)[C@@H]1CC[C@@H]2O1	none (no result: Bst PK mod)
CCCOc1ccc(NC(=O)C2CC(=O)N3CCCN=C3S2)cc1 (configuration not stated)	HSD17B inhib 31.6µM, HADH2 inh 20µM
CCOc1ccc(C(=O)COC(=O)CC)cc1	Luciferase inh 16µM (no result: Bst PK mod)
CCN(CC)CCN1C(=O)c2ccccc2NC1c1cc(OC)c(OC)c(OC)c1 (configuration not stated)	none (no result: HSD17B inhib, ERK AVP block, 15-hLO inh, HADH2 inh)
COc1cccc(NC(=O)Nc2cccs2)c1	Luciferase inh 15.8µM, HSD17B inhib 25.1µM, 15-hLO inh 20µM, HADH2 inh inconclusive
c1coc(CNc2nc(N3CCCCC3)nc3ccccc23)c1	HSD17B inhib 32µM
O=C(O)[C@H]1CCCC[C@@H]1c1c2ccc(=O)c(O)c-2oc2c(O)c(O)ccc12	HSD17B inhib 2µM, 15-hLO inh inconclusive, HADH2 inh 1µM (no result: Bst PK mod)
CCNc1ncc2nc(-c3cccs3)c(=O)n(C)c2n1	HSD17B inhib 32µM (no result: Bst PK mod)
Cc1ccc2nc3c(cc(C(=O)NCc4ccccc4)c(=N)n3CCCn3ccnc3)c(=O)n2c1	HSD17B inhib 4µM, HADH2 inh 25µM
COc1ccc(-n2c(=O)c(C)nc3cnc(Oc4ccccc4)nc32)cc1	none (no result: Bst PK mod)
CCCc1cc(=O)oc2cc(OCC(=O)OC)cc(OCC(=O)OC)c12	15-hLO inh inconclusive (no result: Bst PK mod)
CCN1CCCC1CNC(=O)c1cc2c(C)nc3ccccc3c2o1 (configuration not stated)	HSD17B inhib inconclusive
O=C(CCNS(=O)(=O)c1ccc2c(c1)CCC(=O)N2)NCc1ccc2c(c1)OCO2	none
O=C(/C=C\c1ccc(O)c(O)c1)OCCc1ccccc1	HSD17B inhib 20µM, ERK AVP block inconclusive, 15-hLO inh 0.79µM, HADH2 inh 13µM (no result: Bst PK mod)
CCc1nnc(SCc2cn3c(C)cc(C)nc3n2)n1N	HSD17B inhib 25µM, HADH2 inh 25µM
COc1c(C)cc(Br)cc1C(=O)Nc1cccc(-c2nc3ncccc3o2)c1	none (no result: ERK AVP block, Bst PK mod)
Cc1ccc(-n2ncc3c(NCCCN4CCCC4=O)ncnc32)c(C)c1	none (no result: HSD17B inhib, ERK AVP block, 15-hLO inh, HADH2 inh)
Cc1cc(C)c(-c2cc(C(F)(F)F)no2)c(=O)[nH]1	HSD17B inhib 20µM
NC[C@@H]1O[C@H](O[C@@H]2[C@H](O[C@@H]3O[C@H](CO)[C@@H](O)[C@@H]3O)[C@@H](O)[C@@H](N)C[C@H]2N)[C@@H](N)[C@H](O)[C@@H]1O	none (no result: Bst PK mod)
Cc1ccccc1NS(=O)(=O)c1ccc2[nH]cc(C(=O)N(C)Cc3ccco3)c(=O)c2c1	HSD17B inhib 25µM, HADH2 inh inconclusive
O=C(Nc1ccc2c(c1)OCO2)c1cccs1	Luciferase inh inconclusive (no result: Bst PK mod)
O=S(=O)(c1ccc(N2CCN(S(=O)(=O)c3ccc4c(c3)OCCO4)CC2)nc1)N1CCCC1	HSD17B inhib inconclusive
CC[C@H]1CC[C@H]2[C@@H]3CC=C4C[C@H](OC(C)=O)[C@@H](N)C[C@@]4(C)[C@H]3CC[C@@]12C	none (no result: Bst PK mod)
CCOc1ccc(NC(=O)c2cccnc2C(=O)O)cc1	none (no result: Bst PK mod)
COc1ccccc1N(C(=O)c1ccco1)C(C(=O)NC1CCCC1)c1cccnc1 (configuration not stated)	none
C=C1CCO[C@@]2([C@H](O)[C@@](C)(O)CO)NC(=O)[C@]1(O)NC2=O	none (no result: Bst PK mod)
